Results published in PubChem BioAssay (EPA / NIEHS).
Where “and” joins values, the source holds several entries; their conditions need not be identical. Identical values can stand only once. Inconclusive results are not listed. Some structures have more than one record in an assay (separate samples or runs), and their calls can disagree. Calls of active or inactive are those of the source. The calls were made as follows: active = hit-call score of the fitted dose curve at least 0.9, where 1 is the maximum; inconclusive = response in the unintended direction; inactive = score below 0.9.

How the values were obtained:
[1] = TOX21_p53_BLA_p2_viability: Viability Assessment in the Tox21 HCT-116 p53 Agonism Beta-lactamase Assay, Phase 2 (AID 2283591);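 also: actives lower the ATP signal meaning cytotoxicity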
Method in brief: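 Cytotoxicity readout: CellTiter-Glo ATP luminescence, 30 min at room temperature, after the beta-lactamase read. Cells were HCT116 exposed 16 h at 37C to compounds pin-transferred at 217-fold dilution from DMSO stocks.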

[2] = molecular target: Cellular tumor antigen p53 (Homo sapiens) (UniProt P04637); assay: TOX21_p53_BLA_p2_ratio: Tox21 HCT-116 p53 Agonism Beta-lactamase Assay, Ratio, Phase 2 (AID 2283592)
Cellular tumor antigen p53 (Homo sapiens), sequence (P04637 whole entry, looked up): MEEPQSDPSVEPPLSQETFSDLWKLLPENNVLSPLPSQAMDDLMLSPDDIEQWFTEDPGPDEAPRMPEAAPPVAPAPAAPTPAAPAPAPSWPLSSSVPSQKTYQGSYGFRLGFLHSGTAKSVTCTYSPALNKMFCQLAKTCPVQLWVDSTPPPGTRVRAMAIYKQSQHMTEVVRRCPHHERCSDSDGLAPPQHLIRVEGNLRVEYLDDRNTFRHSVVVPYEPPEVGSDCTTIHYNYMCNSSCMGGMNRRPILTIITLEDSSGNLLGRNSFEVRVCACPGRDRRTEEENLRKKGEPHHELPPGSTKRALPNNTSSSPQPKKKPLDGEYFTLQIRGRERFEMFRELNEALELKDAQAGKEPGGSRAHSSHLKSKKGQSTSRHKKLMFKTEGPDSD
Method in brief: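 First, HCT116 reporter cells settle for 5 h at 37C. Next, DMSO compound solutions are pinned in (217-fold dilution) and left 16 h. Finally, CCF4-AM substrate is loaded 2 h at room temperature and the 460/530 nm ratio read.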

[3] = TOX21_p53_BLA_p3_viability: Viability Assessment in the Tox21 HCT-116 p53 Agonism Beta-lactamase Assay, Phase 3 (AID 2283593);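 also: cells exposed to compound for 16 h before reading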
Method in brief: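 Cellular ATP was quantified by CellTiter-Glo luminescence, read after 30 min at room temperature. Beforehand, HCT116 cells (4000/well) received compound 5 h post-seeding, 217-fold diluted from DMSO, then incubated 16 h at 37C.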

[4] = molecular target: Cellular tumor antigen p53 (Homo sapiens) (UniProt P04637); assay: TOX21_p53_BLA_p3_ratio: Tox21 HCT-116 p53 Agonism Beta-lactamase Assay, Ratio, Phase 3 (AID 2283596)
Method in brief: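 Cells were seeded at 4000/well, rested 5 h at 37C, then dosed with DMSO compound solutions (217-fold dilution) for 16 h. CCF4-AM substrate was loaded for 2 h at room temperature, and the 460/530 nm emission ratio was fitted for gain of signal versus DMSO.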

[5] = TOX21_p53_BLA_p4_viability: Viability Assessment in the Tox21 HCT-116 p53 Agonism Beta-lactamase Assay, Phase 4 (AID 2283597);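 also: hits lower the luminescence signal meaning cytotoxicity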
Method in brief: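 4000 HCT116 cells per well; 5 h attachment; compounds from DMSO, 217-fold dilution; 16 h at 37C. Then CCF4-AM, 2 h RT, followed by CellTiter-Glo, 30 min RT, luminescence. Decrease = cytotoxicity.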

[6] = molecular target: Cellular tumor antigen p53 (Homo sapiens) (UniProt P04637); assay: TOX21_p53_BLA_p5_ratio: Tox21 HCT-116 p53 Agonism Beta-lactamase Assay, Ratio, Phase 5 (AID 2283599)
Method in brief: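 Beta-lactamase reporter ratio (blue 460 nm over green 530 nm, 405 nm excitation) after 2 h CCF4-AM loading, in HCT-116 cells exposed 16 h at 37 C to compounds pinned at 217-fold dilution. Increases relative to DMSO baseline scored.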

[7] = TOX21_p53_BLA_p5_viability: Viability Assessment in the Tox21 HCT-116 p53 Agonism Beta-lactamase Assay, Phase 5 (AID 2283600)
Method in brief: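 Decreased CellTiter-Glo luminescence denotes lost viability. Exposure: 16 h at 37C, 5% CO2, with compounds from DMSO stocks diluted 217-fold in wells of 4000 cells.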

[8] = molecular target: Cellular tumor antigen p53 (Homo sapiens) (UniProt P04637); assay: TOX21_p53_BLA_p4_ratio: Tox21 HCT-116 p53 Agonism Beta-lactamase Assay, Ratio, Phase 4 (AID 2283601)
Method in brief: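 Signal is the blue/green (460nm/530nm) ratio of cleaved versus uncleaved CCF4-AM substrate, read after 2 h substrate loading. Cells were HCT116 carrying the p53-responsive beta-lactamase reporter, dosed 16 h at 37C, 5% CO2; CellTiter-Glo measured in parallel.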

Measured: AC50

BrCC(Br)C1CCC(Br)C(Br)C1 (stereo not given)
inactive: all assays above

CN
inactive: all assays above

O=C(O)c1nn(Cc2ccc(Cl)cc2Cl)c2ccccc12
inactive: [1] | [2] | [3] | [4] | [5] | [6] | [7] | [8]
active: [8] 81.2 µM

Oc1cc(Cl)c(Cl)c(Cl)c1Cl
inactive: [1] | [5] | [7]
active: [2] 5.97 µM | [3] 22.3 µM | [4] 6.58 µM | [6] 7.24 µM | [8] 7.69 µM

O=[N+]([O-])c1ccc([As](=O)(O)O)cc1
inactive: all assays above

COC(=O)[C@]12CCC(C)(C)C[C@H]1[C@H]1C(=O)C=C3[C@@]4(C)C=C(C#N)C(=O)C(C)(C)[C@@H]4CC[C@@]3(C)[C@]1(C)CC2
active: [1] 1.83 µM | [2] 29.2 µM | [3] 1.37 µM | [4] 15.3 µM | [5] 1.99 µM | [6] 31.7 µM | [7] 2.57 µM | [8] 7.4 µM

S=C=Nc1cccc2ccccc12
active: [2] 38.5 µM | [8] 32.4 µM
inactive: all other assays above

CCC(=O)O[C@]1(c2ccccc2)CCN(C)C[C@H]1C
inactive: all assays above

CC(=O)[O][Sn]([c]1ccccc1)([c]1ccccc1)[c]1ccccc1
active: [1] 2.52 µM | [2] 6.42 µM | [3] 2.87 µM | [4] 17.7 µM | [5] 2.42 µM | [6] 18.4 µM | [7] 11.2 µM | [8] 8.98 µM

O=C(O)c1ccccn1
inactive: all assays above

O=C(O)CC[N+](=O)[O-]
inactive: all assays above

CCCCCCCCCCCC[N+](C)(C)CCOc1ccccc1
active: [1] 28.1 µM and 30.3 µM | [2] 33.3 µM and 40.8 µM | [3] 53 µM and 22.3 µM | [4] 84.4 µM and 43.8 µM | [5] 37.5 µM and 16.3 µM | [6] 85.4 µM and 44.8 µM | [7] 54.3 µM and 33.6 µM | [8] 36.1 µM

CC(=O)C(Cl)Cl
inactive: all assays above

CC(O)C(=O)[O][Hg][c]1ccccc1 (stereo not given)
active: [1] 2.69 µM | [2] 9.88 µM | [3] 0.648 µM | [4] 2.21 µM | [5] 3.87 µM | [6] 2.92 µM | [7] 1.59 µM | [8] 5.92 µM

O=[N+]([O-])c1ccccc1CCl
inactive: all assays above

Oc1cc(Cl)c(Cl)c(Cl)c1
active: [1] 44.1 µM | [2] 10.2 µM | [4] 17.3 µM | [5] 69.4 µM | [6] 13.2 µM | [8] 37.5 µM
inactive: [3] | [7]

CCCCCl
inactive: all assays above

[O]=[Cd]
inactive: all assays above

N#CC(C#N)=Cc1cc(O)c(O)c(O)c1
inactive: all assays above

Nc1ccccc1C(=O)OCC=Cc1ccccc1
active: [1] 66.3 µM
not listed: [7]
inactive: all other assays above

C[C@]12CCC(=O)C[C@@H]1CC[C@@H]1[C@@H]2CC[C@@]2(C)[C@H]1CC[C@]2(C)O
not listed: [6]
inactive: all other assays above

NC(=O)CN1CCCC1=O
inactive: [1] | [2] | [3] | [4] | [6]

C[C@]12C[C@H]3S[C@H]3C[C@@H]1CC[C@@H]1[C@@H]2CC[C@]2(C)[C@@H](O)CC[C@@H]12
not listed: [6] | [8]
inactive: all other assays above

O=c1c2ccccc2[se]n1-c1ccccc1
not listed: [7]
inactive: all other assays above
